Common to all, as to assay: DAPPL (digital affinity profiling via proximity ligation, sequencing); 10 mM Tris-HCl pH 7.5, 50 mM NaCl, 1 mM DTT, 4% glycerol, room temperature, 30 min; GST-TFs on glutathione beads, 16-mer random dsDNA library, 0.1% formaldehyde crosslink after washing; high values mean tight binding
One assay has as its target T1, FEV (Homo sapiens, UniProt Q99581 1-238).
T1 sequence: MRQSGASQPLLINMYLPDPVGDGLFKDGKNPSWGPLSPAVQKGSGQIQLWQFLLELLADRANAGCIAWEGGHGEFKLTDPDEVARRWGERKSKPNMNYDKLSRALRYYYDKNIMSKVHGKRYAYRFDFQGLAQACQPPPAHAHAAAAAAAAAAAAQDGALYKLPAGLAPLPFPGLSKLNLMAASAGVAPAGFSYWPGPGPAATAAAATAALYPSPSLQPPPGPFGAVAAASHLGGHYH
To be noted: protein: recombinant; tags: N-terminal GST; dsDNA, one strand shown. Summed up: (§1)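 Binding signal is given per hexamer as its read frequency for a factor divided by its frequency in the tag-only sample. GST-fused human transcription factors were expressed in yeast, captured on glutathione beads, barcoded with DNA and pooled with that sample, then incubated with 200 nmole of a 16-mer random double-stranded DNA library in Tris/NaCl/DTT/glycerol buffer for 30 min at room temperature. The pools were then washed, crosslinked, proximity-ligated, amplified by PCR and sequenced on an Illumina NextSeq500.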

Another assay has as its target ETV5 (Homo sapiens, UniProt P41161 1-510). Particulars: protein: recombinant; tags: N-terminal GST; dsDNA, one strand shown. Summed up:
as §1

Another assay addresses HSF1 (Homo sapiens, UniProt Q00613 1-529). Particulars: protein: recombinant; tags: N-terminal GST; chain copies: 3; dsDNA, one strand shown. Summed up:
as §1

The next assay deals with T2, SPIC (Homo sapiens, UniProt Q8N5J4 1-248).
T2 sequence: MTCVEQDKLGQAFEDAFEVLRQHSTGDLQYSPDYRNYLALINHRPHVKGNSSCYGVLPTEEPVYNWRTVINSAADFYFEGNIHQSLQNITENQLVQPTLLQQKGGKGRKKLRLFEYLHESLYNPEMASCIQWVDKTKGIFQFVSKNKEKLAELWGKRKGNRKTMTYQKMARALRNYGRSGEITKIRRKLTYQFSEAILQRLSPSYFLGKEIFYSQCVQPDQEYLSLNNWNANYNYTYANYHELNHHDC
To be noted: protein: recombinant; tags: N-terminal GST; dsDNA, one strand shown. The procedure, abridged: as §1

The target of another assay is ELF4 (Homo sapiens, UniProt Q99607 1-663). Particulars: protein: recombinant; tags: N-terminal GST; dsDNA, one strand shown. Summed up:
as §1

A further assay deals with T3, ELK4 (Homo sapiens, UniProt P28324-2 1-405).
T3 sequence: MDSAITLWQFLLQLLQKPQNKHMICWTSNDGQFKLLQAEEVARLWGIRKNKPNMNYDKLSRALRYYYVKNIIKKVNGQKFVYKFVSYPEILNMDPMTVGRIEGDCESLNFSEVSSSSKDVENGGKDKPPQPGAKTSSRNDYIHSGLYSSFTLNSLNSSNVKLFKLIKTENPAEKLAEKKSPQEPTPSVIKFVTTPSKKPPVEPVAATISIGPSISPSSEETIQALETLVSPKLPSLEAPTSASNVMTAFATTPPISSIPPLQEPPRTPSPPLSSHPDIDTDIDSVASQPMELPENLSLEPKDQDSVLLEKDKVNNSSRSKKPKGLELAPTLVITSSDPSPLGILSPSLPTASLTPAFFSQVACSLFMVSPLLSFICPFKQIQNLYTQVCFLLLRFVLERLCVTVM
Particulars: protein: recombinant; tags: N-terminal GST; dsDNA, one strand shown. Summed up: as §1

In a further assay the target is T4, ETV2 (Homo sapiens, UniProt O00321 1-342).
T4 sequence: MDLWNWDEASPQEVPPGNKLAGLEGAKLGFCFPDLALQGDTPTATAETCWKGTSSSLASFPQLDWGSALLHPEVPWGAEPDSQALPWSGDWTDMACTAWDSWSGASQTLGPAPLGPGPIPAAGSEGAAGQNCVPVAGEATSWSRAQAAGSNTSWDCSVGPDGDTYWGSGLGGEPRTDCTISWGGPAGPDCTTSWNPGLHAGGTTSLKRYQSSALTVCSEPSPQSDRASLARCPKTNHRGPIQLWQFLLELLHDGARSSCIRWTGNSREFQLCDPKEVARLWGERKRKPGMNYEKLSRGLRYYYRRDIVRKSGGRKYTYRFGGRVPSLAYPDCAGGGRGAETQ
Particulars: protein: recombinant; tags: N-terminal GST; dsDNA, one strand shown. Summed up: as §1

The target in the next assay is T5, ELF3 (Homo sapiens, UniProt P78545 1-371).
T5 sequence: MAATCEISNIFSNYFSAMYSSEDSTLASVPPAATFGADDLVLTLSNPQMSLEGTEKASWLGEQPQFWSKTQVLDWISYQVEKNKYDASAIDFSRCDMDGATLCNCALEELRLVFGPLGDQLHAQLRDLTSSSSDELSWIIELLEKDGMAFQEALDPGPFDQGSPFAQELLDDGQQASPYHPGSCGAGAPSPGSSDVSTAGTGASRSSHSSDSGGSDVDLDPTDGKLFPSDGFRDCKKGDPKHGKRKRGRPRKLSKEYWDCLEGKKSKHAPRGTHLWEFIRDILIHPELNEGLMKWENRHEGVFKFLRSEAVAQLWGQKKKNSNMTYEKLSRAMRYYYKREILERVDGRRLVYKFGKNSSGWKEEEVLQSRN
Particulars: protein: recombinant; tags: N-terminal GST; dsDNA, one strand shown. Summed up: as §1

A further assay addresses CRX (Homo sapiens, UniProt O43186 1-299). To be noted: protein: recombinant; tags: N-terminal GST; dsDNA, one strand shown. Summed up: as §1
A further assay has as its target ETV1 (Homo sapiens, UniProt P50549 1-477). Particulars: protein: recombinant; tags: N-terminal GST; dsDNA, one strand shown. Summed up:
as §1

In a further assay the target is T6, ERF (Homo sapiens, UniProt P50548 1-548).
T6 sequence: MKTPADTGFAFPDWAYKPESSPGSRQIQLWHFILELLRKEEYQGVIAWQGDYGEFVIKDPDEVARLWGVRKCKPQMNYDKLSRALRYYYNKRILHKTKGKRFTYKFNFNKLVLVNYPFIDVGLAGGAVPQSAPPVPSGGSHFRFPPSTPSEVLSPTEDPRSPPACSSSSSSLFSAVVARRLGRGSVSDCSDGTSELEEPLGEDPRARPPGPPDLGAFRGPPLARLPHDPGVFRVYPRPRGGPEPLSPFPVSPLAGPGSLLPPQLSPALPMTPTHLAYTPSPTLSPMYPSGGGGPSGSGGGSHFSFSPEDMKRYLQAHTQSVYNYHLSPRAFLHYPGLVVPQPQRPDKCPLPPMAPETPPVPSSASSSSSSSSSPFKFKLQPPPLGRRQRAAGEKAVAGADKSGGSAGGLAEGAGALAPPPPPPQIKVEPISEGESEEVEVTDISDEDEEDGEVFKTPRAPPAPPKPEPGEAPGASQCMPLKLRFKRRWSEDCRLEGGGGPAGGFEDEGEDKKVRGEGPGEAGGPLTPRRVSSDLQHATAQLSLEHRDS
To be noted: protein: recombinant; tags: N-terminal GST; dsDNA, one strand shown. The procedure, abridged:
as §1

For a further assay, the target named is T7, ETV3L (Homo sapiens, UniProt Q6ZN32 1-361).
T7 sequence: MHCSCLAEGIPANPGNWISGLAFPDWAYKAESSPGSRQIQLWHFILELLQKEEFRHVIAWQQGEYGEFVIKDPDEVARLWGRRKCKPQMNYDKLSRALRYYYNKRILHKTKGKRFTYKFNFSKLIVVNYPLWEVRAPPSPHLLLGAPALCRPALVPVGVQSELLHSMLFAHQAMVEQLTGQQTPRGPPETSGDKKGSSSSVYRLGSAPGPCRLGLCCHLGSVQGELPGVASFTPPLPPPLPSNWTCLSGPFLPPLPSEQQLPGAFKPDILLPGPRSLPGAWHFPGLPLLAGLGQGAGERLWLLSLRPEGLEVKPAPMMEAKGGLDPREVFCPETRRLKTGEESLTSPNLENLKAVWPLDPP
Particulars: protein: recombinant; tags: N-terminal GST; dsDNA, one strand shown. Summed up: as §1

For another assay, the target named is T8, ETS2 (Homo sapiens, UniProt P15036 1-469).
T8 sequence: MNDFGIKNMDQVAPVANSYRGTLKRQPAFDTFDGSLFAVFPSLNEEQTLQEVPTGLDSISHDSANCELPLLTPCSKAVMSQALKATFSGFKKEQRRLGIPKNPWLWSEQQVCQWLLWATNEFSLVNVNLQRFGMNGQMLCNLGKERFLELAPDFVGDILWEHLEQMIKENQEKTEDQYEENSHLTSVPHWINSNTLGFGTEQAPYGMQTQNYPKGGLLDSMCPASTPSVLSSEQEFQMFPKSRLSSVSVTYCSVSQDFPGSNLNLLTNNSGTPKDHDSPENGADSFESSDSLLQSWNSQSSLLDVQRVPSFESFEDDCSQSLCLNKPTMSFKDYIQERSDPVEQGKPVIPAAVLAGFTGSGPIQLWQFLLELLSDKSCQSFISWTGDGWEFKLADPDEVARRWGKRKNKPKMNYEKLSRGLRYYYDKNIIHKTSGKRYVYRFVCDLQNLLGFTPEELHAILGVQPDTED
Particulars: protein: recombinant; tags: N-terminal GST; dsDNA, one strand shown. The procedure, abridged:
as §1

The next assay addresses T9, SPDEF (Homo sapiens, UniProt O95238 1-335).
T9 sequence: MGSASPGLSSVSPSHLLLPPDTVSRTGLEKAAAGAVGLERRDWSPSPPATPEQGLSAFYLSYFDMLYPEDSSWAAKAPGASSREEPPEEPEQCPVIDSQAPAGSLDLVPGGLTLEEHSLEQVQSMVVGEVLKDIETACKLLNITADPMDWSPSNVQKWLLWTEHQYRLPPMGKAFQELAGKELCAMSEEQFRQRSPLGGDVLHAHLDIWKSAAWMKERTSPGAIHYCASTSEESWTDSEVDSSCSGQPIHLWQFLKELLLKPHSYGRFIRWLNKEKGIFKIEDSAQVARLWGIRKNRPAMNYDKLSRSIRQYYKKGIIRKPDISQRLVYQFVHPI
Particulars: protein: recombinant; tags: N-terminal GST; dsDNA, one strand shown. Summed up: as §1

A further assay addresses T10, ETV7 (Homo sapiens, UniProt Q9Y603 1-341).
T10 sequence: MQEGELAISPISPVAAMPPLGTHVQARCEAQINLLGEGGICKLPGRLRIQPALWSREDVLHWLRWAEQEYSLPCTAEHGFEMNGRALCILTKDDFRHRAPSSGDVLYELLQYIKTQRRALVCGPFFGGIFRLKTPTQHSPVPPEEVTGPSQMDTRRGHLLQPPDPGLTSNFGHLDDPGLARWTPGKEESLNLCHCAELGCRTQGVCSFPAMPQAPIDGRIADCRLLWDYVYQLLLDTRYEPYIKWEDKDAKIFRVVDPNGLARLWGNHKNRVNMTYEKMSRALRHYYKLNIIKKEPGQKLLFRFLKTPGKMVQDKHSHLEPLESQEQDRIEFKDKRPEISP
Particulars: protein: recombinant; tags: N-terminal GST; dsDNA, one strand shown. Summed up: as §1

For the next assay, the target named is T11, ELF5 (Homo sapiens, UniProt Q9UKW6-2 1-255).
T11 sequence: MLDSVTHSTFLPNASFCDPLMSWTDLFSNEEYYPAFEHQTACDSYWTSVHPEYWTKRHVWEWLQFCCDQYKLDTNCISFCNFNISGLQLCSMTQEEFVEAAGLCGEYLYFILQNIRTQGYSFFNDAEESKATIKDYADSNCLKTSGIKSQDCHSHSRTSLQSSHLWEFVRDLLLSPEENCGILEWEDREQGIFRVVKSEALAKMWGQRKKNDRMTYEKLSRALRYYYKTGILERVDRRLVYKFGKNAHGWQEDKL
Particulars: protein: recombinant; tags: N-terminal GST; dsDNA, one strand shown. Summed up: as §1

The target in another assay is T12, ETV3 (Homo sapiens, UniProt P41162-2 1-143).
T12 sequence: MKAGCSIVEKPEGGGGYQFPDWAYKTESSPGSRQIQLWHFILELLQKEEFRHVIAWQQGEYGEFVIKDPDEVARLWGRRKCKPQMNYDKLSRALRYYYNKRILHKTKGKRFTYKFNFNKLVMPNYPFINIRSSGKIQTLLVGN
To be noted: protein: recombinant; tags: N-terminal GST; dsDNA, one strand shown. Summed up: as §1

The target of a further assay is ETV6 (Homo sapiens, UniProt P41212 1-452). Particulars: protein: recombinant; tags: N-terminal GST; dsDNA, one strand shown. Summed up: as §1
Chain of ETV6 (P41212 whole entry): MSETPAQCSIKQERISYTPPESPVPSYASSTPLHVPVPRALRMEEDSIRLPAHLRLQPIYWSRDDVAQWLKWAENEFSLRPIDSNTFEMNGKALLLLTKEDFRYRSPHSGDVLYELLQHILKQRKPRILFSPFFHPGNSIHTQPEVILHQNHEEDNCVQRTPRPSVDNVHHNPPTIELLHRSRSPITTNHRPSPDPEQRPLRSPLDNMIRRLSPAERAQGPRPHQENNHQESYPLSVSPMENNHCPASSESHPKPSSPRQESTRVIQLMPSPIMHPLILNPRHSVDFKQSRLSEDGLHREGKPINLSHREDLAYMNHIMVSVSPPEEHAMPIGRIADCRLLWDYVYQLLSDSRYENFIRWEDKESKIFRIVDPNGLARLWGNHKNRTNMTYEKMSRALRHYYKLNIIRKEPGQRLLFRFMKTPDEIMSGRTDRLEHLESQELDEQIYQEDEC

Chain of ELF4 (Q99607 whole entry): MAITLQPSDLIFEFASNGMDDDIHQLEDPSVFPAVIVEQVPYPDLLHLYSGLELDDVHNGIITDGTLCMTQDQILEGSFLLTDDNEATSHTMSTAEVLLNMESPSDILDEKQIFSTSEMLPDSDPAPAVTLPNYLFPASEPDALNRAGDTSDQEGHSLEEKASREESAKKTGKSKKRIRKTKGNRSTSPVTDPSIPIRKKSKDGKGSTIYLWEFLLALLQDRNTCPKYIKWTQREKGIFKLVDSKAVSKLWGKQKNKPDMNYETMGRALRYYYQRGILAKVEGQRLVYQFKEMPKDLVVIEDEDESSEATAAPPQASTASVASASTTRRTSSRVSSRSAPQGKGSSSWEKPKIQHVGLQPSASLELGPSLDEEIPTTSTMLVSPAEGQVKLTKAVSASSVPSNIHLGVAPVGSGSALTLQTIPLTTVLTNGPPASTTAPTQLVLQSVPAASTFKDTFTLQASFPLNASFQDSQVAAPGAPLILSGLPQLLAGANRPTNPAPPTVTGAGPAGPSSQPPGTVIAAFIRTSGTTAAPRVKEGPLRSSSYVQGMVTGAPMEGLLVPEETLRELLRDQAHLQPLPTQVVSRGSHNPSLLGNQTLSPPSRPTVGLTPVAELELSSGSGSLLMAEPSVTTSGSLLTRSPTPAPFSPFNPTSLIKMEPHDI
Chain of HSF1 (Q00613 whole entry): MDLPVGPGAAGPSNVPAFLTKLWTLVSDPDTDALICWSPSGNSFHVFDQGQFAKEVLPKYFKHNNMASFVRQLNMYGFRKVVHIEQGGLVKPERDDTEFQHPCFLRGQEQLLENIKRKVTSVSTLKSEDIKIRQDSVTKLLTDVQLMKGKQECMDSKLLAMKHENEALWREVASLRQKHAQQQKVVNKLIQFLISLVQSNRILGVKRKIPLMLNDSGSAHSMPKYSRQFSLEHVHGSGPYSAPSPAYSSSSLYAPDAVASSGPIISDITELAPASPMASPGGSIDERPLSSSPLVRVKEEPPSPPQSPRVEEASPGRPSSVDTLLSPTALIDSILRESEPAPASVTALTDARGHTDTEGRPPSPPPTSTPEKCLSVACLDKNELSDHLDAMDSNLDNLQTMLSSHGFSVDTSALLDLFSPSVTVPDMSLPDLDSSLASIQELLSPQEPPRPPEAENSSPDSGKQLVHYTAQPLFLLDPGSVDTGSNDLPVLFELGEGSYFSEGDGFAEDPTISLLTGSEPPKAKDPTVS
Chain of CRX (O43186 whole entry): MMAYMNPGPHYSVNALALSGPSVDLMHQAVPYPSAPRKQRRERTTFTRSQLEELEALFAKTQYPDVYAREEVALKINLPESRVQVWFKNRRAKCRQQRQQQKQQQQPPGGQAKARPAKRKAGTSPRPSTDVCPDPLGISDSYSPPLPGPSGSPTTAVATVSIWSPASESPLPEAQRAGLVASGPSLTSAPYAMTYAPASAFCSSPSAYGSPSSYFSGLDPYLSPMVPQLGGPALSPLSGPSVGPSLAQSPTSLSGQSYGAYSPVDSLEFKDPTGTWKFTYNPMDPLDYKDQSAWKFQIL
Chain of ETV1 (P50549 whole entry): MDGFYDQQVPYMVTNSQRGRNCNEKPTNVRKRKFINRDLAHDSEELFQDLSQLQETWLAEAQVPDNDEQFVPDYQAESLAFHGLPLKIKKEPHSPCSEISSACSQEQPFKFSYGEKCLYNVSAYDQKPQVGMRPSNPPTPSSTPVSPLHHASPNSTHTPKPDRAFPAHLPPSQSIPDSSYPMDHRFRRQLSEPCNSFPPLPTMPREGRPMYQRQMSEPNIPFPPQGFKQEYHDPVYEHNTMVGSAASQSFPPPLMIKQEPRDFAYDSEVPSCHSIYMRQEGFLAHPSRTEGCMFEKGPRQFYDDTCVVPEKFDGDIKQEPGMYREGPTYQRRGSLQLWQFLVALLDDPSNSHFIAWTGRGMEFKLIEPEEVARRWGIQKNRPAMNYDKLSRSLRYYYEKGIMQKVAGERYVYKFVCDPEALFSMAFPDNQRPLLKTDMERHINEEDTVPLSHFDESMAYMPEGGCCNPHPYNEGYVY
Chain of ETV5 (P41161 whole entry): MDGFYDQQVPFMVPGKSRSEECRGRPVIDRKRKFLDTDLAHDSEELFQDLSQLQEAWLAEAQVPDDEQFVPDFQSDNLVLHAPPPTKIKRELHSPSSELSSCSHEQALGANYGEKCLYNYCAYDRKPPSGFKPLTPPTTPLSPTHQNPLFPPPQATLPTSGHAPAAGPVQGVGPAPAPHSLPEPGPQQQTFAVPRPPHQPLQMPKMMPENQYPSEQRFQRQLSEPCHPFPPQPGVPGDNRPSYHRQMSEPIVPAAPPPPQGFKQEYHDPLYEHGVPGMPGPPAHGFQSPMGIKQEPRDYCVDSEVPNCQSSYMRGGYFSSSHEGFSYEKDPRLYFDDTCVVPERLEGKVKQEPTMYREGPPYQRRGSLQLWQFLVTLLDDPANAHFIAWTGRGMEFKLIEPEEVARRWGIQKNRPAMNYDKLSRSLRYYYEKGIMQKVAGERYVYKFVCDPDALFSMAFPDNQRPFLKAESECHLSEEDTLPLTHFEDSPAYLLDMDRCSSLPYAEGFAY

Take ATAGAA: the binding signal with FEV is 1.04 fold enrichment (6-mer frequency, TF over GST control); with ETV5, 1.05 fold enrichment (6-mer frequency, TF over GST control); in the assay with HSF1 it was 1.93 fold enrichment (6-mer frequency, TF over GST control); in the assay with SPIC it was 1.03 fold enrichment (6-mer frequency, TF over GST control); with ELF4 it was 1.1 fold enrichment (6-mer frequency, TF over GST control); with ELK4, 1.02 fold enrichment (6-mer frequency, TF over GST control). Moreover, the binding signal with ETV2 is 1.01 fold enrichment (6-mer frequency, TF over GST control); with ELF3, 1 fold enrichment (6-mer frequency, TF over GST control); with CRX, 1.28 fold enrichment (6-mer frequency, TF over GST control); in the assay with ETV1 it was 1.12 fold enrichment (6-mer frequency, TF over GST control); with ERF, 1.1 fold enrichment (6-mer frequency, TF over GST control); in the assay with ETV3L it was 1.1 fold enrichment (6-mer frequency, TF over GST control). For the same sequence, the binding signal with ETS2 was 1.07 fold enrichment (6-mer frequency, TF over GST control); with SPDEF, 1.02 fold enrichment (6-mer frequency, TF over GST control); with ETV7 it was 1.16 fold enrichment (6-mer frequency, TF over GST control); with ELF5, 1.04 fold enrichment (6-mer frequency, TF over GST control); with ETV3, 1.1 fold enrichment (6-mer frequency, TF over GST control); in the assay with ETV6 it was 1.13 fold enrichment (6-mer frequency, TF over GST control).

The values are drawn from publication PMC7862700, “An all-to-all approach to the identification of sequence-specific readers for epigenetic DNA modifications on cytosine”.
